Several values for one entry are separate records, joined by “and”; a condition that tells them apart may be missing. Identical values can stand only once. Out of some 73,000 compounds screened, about 2,500 (3.4%) were called active. Another 7% or so got no clear call; they are omitted. Calls come from the whole dose curve; as a rule, active = well fitted inhibition curve with a large enough effect; inconclusive = small, poorly fitted or top-dose-only effect; inactive = no such curve, though single readings can be large or run the other way. Only a selection was taken, and actives are over-represented in it overall. The source holds several records for some structures; these can differ, active in one and inactive in another.
biological target: 3-hydroxyacyl-CoA dehydrogenase type-2 (Homo sapiens) (UniProt Q99714); test: qHTS Assay for Inhibitors of HADH2 (Hydroxyacyl-Coenzyme A Dehydrogenase, Type II); settings: recombinant HADH2, NADH fluorescence, beta-hydroxybutyryl-CoA; series mostly up to 57.1 µM; activity change, negative = inhibition: at the top concentration; note: nearly all actives have a fitted effect of over 60% in size
Sequence (Q99714 whole entry, looked up): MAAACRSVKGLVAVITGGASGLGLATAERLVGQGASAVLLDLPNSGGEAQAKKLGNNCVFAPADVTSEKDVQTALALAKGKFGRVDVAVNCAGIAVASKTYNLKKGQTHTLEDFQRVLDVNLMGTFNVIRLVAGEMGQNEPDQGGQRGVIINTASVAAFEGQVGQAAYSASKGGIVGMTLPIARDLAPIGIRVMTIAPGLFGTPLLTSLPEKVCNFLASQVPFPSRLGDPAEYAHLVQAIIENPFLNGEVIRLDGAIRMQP
Sequence (Q99714 whole entry, looked up): as above
How it was run: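 His-tagged recombinant enzyme from E. coli, 20 nM, preincubated 15 min RT with compound; reaction started with 1 mM NAD+ and 90 uM beta-hydroxybutyryl-CoA in 100 mM Tris-HCl pH 9.0. NADH fluorescence (ex 360/em 450) read over 4 min; last-minus-first difference.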
% is set by controls: 0 for no effect and ±100 for the full control effect; potency is the fitted concentration of half-maximal effect.

SMILES	activity change, negative = inhibition	Potency
COc1ccc(-n2c(C)nc3c(cnn3-c3ccccc3)c2=O)cc1	-2.25% (inactive)	
Cc1cc(C(=O)O)ccc1[N+](=O)[O-]	-0.468% (inactive)	
O=C(Cn1c(=O)sc2ccccc21)Nc1nc2c(s1)CCCC2	-1.57% (inactive)	
O=C1OCCC=C1[C@@H](O)CCc1ccccc1	-6.14% [at 11.4 µM] (inactive)	
O=C1CC(c2cccc(Br)c2)C2=C(CCCC2=O)N1 (stereo not drawn)	1.13% (inactive)	
COc1ccc(N2CCN(C(c3cc4ccc(C)cc4[nH]c3=O)c3nnnn3C3CCCC3)CC2)cc1 (stereo not drawn)	1.4% (inactive)	
CC(=O)c1c(N2CCOCC2)nc(=S)n(-c2cc(C)ccc2C)c1C	0.579% (inactive)	
O=C(c1ccco1)N1CCC2(CC1)CCN(c1ncccn1)CC2	-1.68% (inactive)	
CC(=O)Oc1cccc(N2C(=O)CC(Nc3ccc(N4CCOCC4)cc3)C2=O)c1 (stereo not drawn)		15.8 µM (active)
CCCOc1ccc(C2c3c(oc4cc(C)c(C)cc4c3=O)C(=O)N2CCCN2CCOCC2)cc1 (stereo not drawn)	-2.03% (inactive)	
CC(=O)Oc1cccc(N2C(=O)C3CC=C(Cl)CC3C2=O)c1 (stereo not drawn)	-2.48% (inactive)	
O=C(CSc1nnc(-c2ccc(NS(=O)(=O)c3ccccc3)cc2)o1)NCC1CCCO1 (stereo not drawn)	-10.8% (inactive)	
Cc1cc(C(F)(F)F)nn1-c1nc(-c2ccco2)cc(C(F)(F)F)n1	-14.2% (inactive)	
CC(C)[C@H](CO)Nc1nc(Nc2cc(N)cc(Cl)c2)c2ncn(C(C)C)c2n1	-27.7% (inactive)	
COc1ccc(CNC(=O)c2cc3c(=O)n4ccccc4nc3n(CC3CCCO3)c2=N)cc1 (stereo not drawn)	-24.1% (inactive)	
CCCCCCc1ccc(O)cc1O	-15.6% (inactive)	
C=CC(=O)c1ccc2ccccc2c1		20 µM (active)
N=C(CC(=O)Nc1ccccn1)c1ccccc1	6.89% [at 11.4 µM] (inactive)	
CC(C)N(CCNC(=O)c1ccc(-n2c(=O)c(=O)[nH]c3ccccc32)cc1)C(C)C	-0.507% (inactive)	
c1ccc2c(Nc3ccncc3)nc(-c3ccoc3)nc2c1	-3.7% (inactive)	
O=C1NC(=O)[C@@](Cc2ccccc2)(c2cccnc2)N1	1.4% [at 11.4 µM] (inactive)	
CCCCn1c(SCC(=O)NCC2CCCO2)nc2ccc(N3CCOCC3)cc2c1=O (stereo not drawn)		10 µM (active)
FC(F)(F)c1cc(-c2ccco2)nc(N2CCOCC2)n1	1.09% (inactive)	
Cn1c(=O)c(-c2ccccc2)nc2cnc(N3CCNCC3)nc21	7.59% (inactive)	
COc1ccc(-n2c(=O)c(C)nc3cnc(N4CCOCC4)nc32)cc1	-4.99% (inactive)	
N#C/C(=C\c1ccc(O)c(O)c1)C(=O)NCc1ccccc1		inactive and 15.8 µM (active)

SMILES	activity change, negative = inhibition	Potency
CN(C)c1ncc2nc(-c3ccc(F)cc3)c(=O)n(Cc3ccc(F)cc3)c2n1	-1.36% (inactive)	
COCC(=O)N1CCC2(CCCN(c3ccccc3)C2)CC1	0.963% (inactive)	
Cc1ccc(Br)cc1	-4.88% (inactive)	
CC1CCCCN1CCCNC(=O)c1ccc(-n2c(=O)c(=O)[nH]c3ccccc32)cc1 (stereo not drawn)	-2.23% (inactive)	
O=C(OCC(COC(=O)c1ccccc1)(COC(=O)c1ccccc1)COC(=O)c1ccccc1)c1ccccc1	0.505% (inactive)	
COC(=O)[C@H]1C[C@@H]1[C@H](NC(=O)Oc1ccc(F)cc1)c1ccccc1	3.03% (inactive)	
CCCn1c(=NC(C)=O)c(C(=O)OCC)cc2c(=O)n3ccccc3nc21		31.6 µM (active)
COC(=O)C(C(=O)OC)[C@@H]1CCCC(=O)C1	12% [at 11.4 µM] (inactive)	
O=C(CN1CCOCC1)Nc1cc(Cl)ccc1Cl	3.52% (inactive)	
CO[C@H]1COC(=O)CCC[C@@H](C)[C@H](OC)COC(=O)[C@@H](C)NC(=O)C/C=C\[C@@H]1C	7.05% [at 11.4 µM] (inactive)	
CC(=O)OCC1OC(C#CCCCc2ccccc2)C=CC1OC(C)=O (stereo not drawn)	-21.4% [at 11.4 µM] (inactive) and -18.3% [at 11.4 µM] (inactive)	
O=C(Nc1cc(N2CCOCC2)ncn1)NC1(C(F)(F)F)Oc2ccc(Cl)cc2O1 (stereo not drawn)		3.16 µM (active)
C=CCOC(=O)COCCC(C)C	-9.83% (inactive)	
CC(=O)N1CCC2(CCCN(Cc3ccccc3)C2)CC1	-9.14% (inactive)	
COC(=O)c1ccccc1NC(=O)c1ccccc1NS(C)(=O)=O	-21.3% (inactive)	
Cn1c(=O)c2c(nc(CN3CCOCC3)n2Cc2ccccc2)n(C)c1=O	6.36% (inactive)	
CCCc1[nH]nc2c1C(c1ccc(OC(=O)c3ccco3)cc1)C(C#N)=C(N)O2 (stereo not drawn)	-4.83% (inactive)	
c1cncc(CNc2ccnc(-c3ccc4c(c3)OCO4)n2)c1		25.1 µM (active)
CCn1c(=N)c(C(=O)NCCCOC)cc2c(=O)n3cccc(C)c3nc21		3.98 µM (active)
C[C@@H](C(=O)Nc1ccc2ccccc2c1)[C@@H]1C[C@@]1(C)[C@@H](NC(=O)c1cccnc1)c1ccccc1	3.59% (inactive)	
N#Cc1ccccc1-n1c(N)c(C(=O)N2CCCC2)sc1=S		2.51 µM (active)
Oc1ccc(O)c2c(O)cccc12		1.26 µM (active)
Cc1ccc(S(=O)(=O)NCc2nc3ccccc3c(=O)n2N)cc1	9.48% (inactive)	
O=C(CN1C(=O)CCS(=O)(=O)c2ccccc21)NCc1ccc(F)cc1	-2.44% (inactive)	
Cc1ccc(-c2nn(CC(C)(C)C)c3ncnc(N)c23)cc1	2.11% (inactive)	
Cc1cnc(CNc2ncncc2-c2ccccc2Cl)cn1	-29.7% (inactive)	

SMILES	activity change, negative = inhibition	Potency
CC(C)=CCC/C(C)=C/CO/N=C1/C[C@@H](O)[C@@H](O)[C@@H]2[C@@H]3C(=O)N(C(C)(C)C)C(=O)[C@H]3CC[C@H]12	2.13% [at 11.4 µM] (inactive)	
CCN1CCCC1CNC(=O)c1cc2c(=O)n(C)c3ccccc3c2n1C (stereo not drawn)		31.6 µM (active)
Fc1ccc(-c2nnc3sc(-c4ccc5c(c4)OCO5)nn23)cc1		25.1 µM (active)
Cc1cc(C)cc(C#CC2C=CC(Oc3ccc(C4CCCC4)cc3)C(CO)O2)c1 (stereo not drawn)	10.7% [at 11.4 µM] (inactive)	
O=C(NCc1ccccn1)c1ccc2nc(-c3ccco3)c(-c3ccco3)nc2c1		5.01 µM (active)
C#CCCCCCCCCCCCCCCCC(=O)O	-6.22% (inactive)	
O=S(=O)(O)CCN1CCOCC1	0.734% (inactive)	
CCCN1C2=C(C(=O)CCC2)C(c2ccc(O)c(Br)c2)C2=C1CCCC2=O		15.8 µM (active)
CCCc1nc2ccccc2c(C(=O)OCc2nnc(-c3cc(OC)c(OC)c(OC)c3)o2)c1CC	11% (inactive)	
O=C(Nc1cccc(F)c1)N1CC2(CCN(C(=O)c3csnn3)CC2)C1	-1.39% (inactive)	
CCCn1c(-c2ccc(F)cc2)nc2c(NC3CCN(Cc4ccccc4)C3)nc(C)nc21 (stereo not drawn)	-21.3% (inactive)	
c1ccc2nc(C3=NCCN3)cnc2c1	-2.79% (inactive)	
Cc1ccc2oc(=O)ccc2c1	-5.29% (inactive)	
O=C(Nc1cccnc1)c1ccc2c(c1)OCO2	-0.811% (inactive)	
CNc1cc(-c2c(C)noc2C)ncn1	1.11% (inactive)	
CC(=NCc1ccco1)C1=C(O)c2ccccc2C1=O	-18% (inactive)	
CC(C)NC(=O)N1CC[C@@]2(CCCN(C(=O)c3cccc(F)c3)C2)C1	2.38% (inactive)	
COc1ccc(-c2nc3cnc(OC)nc3n(Cc3ccc(F)cc3)c2=O)cc1	2.45% (inactive)	
COC(=O)N1CCC[C@@]2(CCN(C(=O)NC(C)C)C2)C1	-4.88% (inactive)	
Cc1ccc(-n2c(N)c(C(=O)N3CCOCC3)sc2=S)c(C)c1		3.16 µM (active)
Oc1ccc(-c2csc(Nc3cccnc3)n2)cc1	-8.12% (inactive)	
COC(=O)[C@@]1(Cc2ccccc2)[C@H]2c3cc(C(=O)N4CCCC4)n(Cc4ccc(C)o4)c3C[C@H]2CN1C(=O)c1ccccc1	9.45% (inactive)	
C[C@@H](c1ccccc1)N1C(=O)[C@H]2[C@H]3[C@H](O)[C@H](O)C/C(=N/OC[C@@H](O)COCc4ccco4)[C@@H]3CC[C@@H]2C1=O	7.28% [at 11.4 µM] (inactive)	
CC(C)c1cc(CN(C)C)c(O)c(C(C)(C)C)c1	-0.755% [at 11.4 µM] (inactive)	
COc1ccc(C[C@H](N)C(=O)N[C@@H]2[C@H](O)[C@H](n3cnc4c(N(C)C)ncnc43)O[C@@H]2CO)cc1	-1.06% [at 25.6 µM] (inactive)	
COc1ccc(C(=O)n2nc(-c3ccc(Cl)cc3)nc2N)cc1OC	20% (inactive)	

SMILES	activity change, negative = inhibition	Potency
CN(C)CCSS(=O)(=O)O	9.41% [at 11.4 µM] (inactive)	
O=C(NCc1ccccn1)c1cc2ccccc2oc1=O	-14.8% (inactive)	
O=C(NCc1ccccn1)c1c(O)c2c([nH]c1=O)CCCC2	7.68% (inactive)	
Cc1ccnc(N)c1	10.4% (inactive)	
COc1ccccc1C(=O)n1nc(-c2ccccc2)nc1N	0.521% (inactive)	
CCc1ccc(NC(=O)CSc2nc3ccccc3c(=O)n2CCN2CCOCC2)cc1	7.42% (inactive)	
C[C@@H]1C[C@H]2[C@@H]3C[C@H](F)C4=CC(=O)C=C[C@@]4(C)[C@]3(F)[C@H](O)C[C@]2(C)[C@@]1(O)C(=O)CO	1.79% [at 25.6 µM] (inactive)	
CO[C@H]1COC(=O)[C@H](Cc2ccccc2)NC(=O)C/C=C\[C@@H](C)[C@H](OC)COC(=O)C/C=C\[C@@H]1C	2.71% [at 11.4 µM] (inactive)	
COC(=O)c1cnn2c(C(F)(F)F)cc(-c3ccco3)nc12		31.6 µM (active)
CCCC(Cl)CCCC(Cl)CCC(Cl)CCC(Cl)CCC(Cl)CCCC(Cl)CCC (stereo not drawn)	0.0337% (inactive)	
CCc1c(C)nc2cc(-c3cccs3)[nH]n2c1=O		39.8 µM (active)
CCCc1[nH]nc2c1C(C1CC=CCC1)C(C#N)=C(N)O2 (stereo not drawn)	-5.39% (inactive)	
COc1ccc(OC)c(Nc2nc(-c3ccc(O)c(O)c3)cs2)c1		0.126 µM (active)
Cc1cc(C)c2c(n1)nn1c(-n3ccnc3)cc(C)nc21	66.3% (inactive)	
CS(=O)(=O)Nc1cccc(-c2cncnc2Nc2ccccc2)c1	-11.2% (inactive)	
Cc1nnc(SCc2ccc(C(=O)c3ccc(Cl)cc3)o2)n1-c1ccccc1	-28.1% (inactive)	
COc1ccc2c(=O)cc(-c3ccccc3)oc2c1O	-7.36% (inactive)	
COc1ccc2nccc(C(=O)O)c2c1	10.9% [at 25.6 µM] (inactive)	
CCOc1c(OC)cc(C2C(C#N)=C(N)Oc3n[nH]c(-c4ccncc4)c32)cc1OC (stereo not drawn)		10 µM (active)
COc1ccc(CNc2ncnc3ccc(-c4cccnc4)cc23)c(OC)c1	-13.9% (inactive)	
O=C(Oc1cccnc1)c1cc2ccccc2oc1=O		20 µM (active)
CCCCC(=O)Nc1ccc2c(c1)OCCO2	-4.77% (inactive)	
Cc1cc(C)c2nc3c(c([C@H](O)[C@@H]4CCCCN4)c2c1)CC/C3=C/c1ccc(Cl)cc1	12.8% [at 11.4 µM] (inactive)	
c1ccc2c(Nc3ccncc3)nc(-c3ccc4c(c3)OCO4)nc2c1		25.1 µM (active)
COc1cccc(Cn2c(=O)c(-c3ccccc3)nc3cnc(OC)nc32)c1	2.81% (inactive)	

Reference: PubChem BioAssay AID886 (National Center for Advancing Translational Sciences (NCATS), 2007)
